Several values for one entry are separate records, joined by “and”; a condition that tells them apart may be missing. Equal values may be shown once. Entries with a potency or affinity are not part of this list.

The subject of one assay is Staphylococcus aureus. Particulars: Concentration 20 uM, ASSAY_TEST Inhibition of Bacterial Growth, detection method Absorption (OD600), MEDIA CAMHB, plate type 384well, NBS, CORNING #3640, time 18 hr.
The test system of the next assay is Escherichia coli. To be noted: Concentration 20 uM, ASSAY_TEST Inhibition of Bacterial Growth, detection method Absorption (OD600), MEDIA CAMHB, plate type 384well, NBS, CORNING #3640, time 18 hr.

Regarding `COc1ccccc1OCCNCC(O)COc1cccc2[nH]c3ccccc3c12` (configuration not stated) [CARVEDILOL], the figures for the Inhibition with Staphylococcus aureus and with Escherichia coli were 10.39% and 6.44%, respectively.

`CC(C)Oc1ccc2c(=O)c(-c3ccccc3)coc2c1` [IPRIFLAVONE]: the Inhibition in the assay on Staphylococcus aureus is reported as 16.93%; in the assay on Escherichia coli, 5.9%.

With `NS(=O)(=O)c1cc(C(=O)O)c(NCc2ccco2)cc1Cl` [FUROSEMIDE], the results for the Inhibition in the assay on Staphylococcus aureus and with Escherichia coli were 14.48% and -0.33%, respectively.

`CCc1c(C)[nH]c2c1C(=O)C(CN1CCOCC1)CC2.Cl` (configuration not stated) [MOLINDONE HYDROCHLORIDE]: the Inhibition is given as -5.38% in the assay with Staphylococcus aureus and 4.7% in the assay with Escherichia coli.

On to `C[C@@H]1C[C@H]2[C@@H]3CCC4=CC(=O)C=C[C@]4(C)[C@@]3(F)[C@@H](O)C[C@]2(C)[C@@]1(O)C(=O)CO` [DEXAMETHASONE], for which the Inhibition was -14.23% and -13.77% with Staphylococcus aureus (20 µM); 5.83% and 4.46% in the assay with Escherichia coli (20 µM).

For the molecule `Cc1[nH]c(=O)c(C#N)cc1-c1ccncc1` [MILRINONE], the Inhibition in the assay with Staphylococcus aureus is on record as 14.68%; in the assay on Escherichia coli it was -0.64%.

With `CN(C)CC[C@@H](c1ccc(Cl)cc1)c1ccccn1.O=C(O)/C=C\C(=O)O` [DEXCHLORPHENIRAMINE MALEATE], the results for the Inhibition in the assay on Staphylococcus aureus and in the assay with Escherichia coli were 5.99% and 6.96%, respectively.

On to `OC[C@H]1O[C@@H](Oc2cc(O)cc(/C=C/c3ccc(O)cc3)c2)[C@H](O)[C@@H](O)[C@@H]1O` [PICEID], for which the Inhibition stood at 5.5% in the assay with Staphylococcus aureus and 8.13% in the assay on Escherichia coli.

`Cn1nnc2c(C(N)=O)ncn2c1=O` [TEMOZOLOMIDE]: the Inhibition in the assay with Staphylococcus aureus is listed as 8.98%; with Escherichia coli it was 6.63%.

As for `CC(=O)NS(=O)(=O)c1ccc(N)cc1` [SULFACETAMIDE], the Inhibition in the assay with Staphylococcus aureus was determined as 13.64%; in the assay with Escherichia coli, 1.92%.

Take `C#C[C@]1(O)CC[C@H]2[C@@H]3[C@H](C)CC4=C(CCC(=O)C4)[C@H]3CC[C@@]21C` [TIBOLONE]: the Inhibition in the assay on Staphylococcus aureus is reported as 12.93%; with Escherichia coli, 2.02%.

With `CCN(CC)CC1CCCCN1CC(=O)N1c2ccccc2C(=O)Nc2cccnc21` (configuration not stated) [OTENZEPAD], the Inhibition was determined as 7.92% with Staphylococcus aureus and 5.55% in the assay with Escherichia coli.

As for `CN1CCC(=C2c3ccccc3CCc3sccc32)CC1.O=C(O)/C=C\C(=O)O`, the results for the Inhibition in the assay on Staphylococcus aureus and in the assay with Escherichia coli were 4.8% and 2.87%, respectively.

Consider `COc1cc2nc(N3CCN(C(=O)C4CCCO4)CC3)nc(N)c2cc1OC` (configuration not stated) [TERAZOSIN], for which the Inhibition is recorded as 8.19% in the assay with Staphylococcus aureus and -0.53% in the assay with Escherichia coli.

As to `Cc1ncc([N+](=O)[O-])n1CC(C)O` (configuration not stated) [SECNIDAZOLE], the values for the Inhibition in the assay with Staphylococcus aureus and with Escherichia coli were 11.92% and 5.99%, respectively.

For `OCCN1C[C@H](O)[C@@H](O)[C@H](O)[C@H]1CO` [MIGLITOL], the results for the Inhibition in the assay with Staphylococcus aureus and with Escherichia coli were 16.69% and 5.82%, respectively.

For `CN(C)CCN(Cc1ccccc1)c1ccccn1.Cl` [TRIPELENNAMINE HYDROCHLORIDE], the results for the Inhibition with Staphylococcus aureus and in the assay with Escherichia coli were -12.77% and 7.66%, respectively.

In the case of `Cc1cccc(CN2CCN(C(c3ccccc3)c3ccc(Cl)cc3)CC2)c1.Cl.Cl` (configuration not stated), the results for the Inhibition in the assay with Staphylococcus aureus and in the assay on Escherichia coli were 9.26% and 2.8%, respectively.

On to `CCC(=O)OCC(=O)[C@@]1(OC(=O)CC)[C@@H](C)C[C@H]2[C@@H]3CCC4=CC(=O)C=C[C@]4(C)[C@@]3(Cl)[C@@H](O)C[C@@]21C` [BECLOMETHASONE DIPROPIONATE], for which the Inhibition in the assay on Staphylococcus aureus is listed as 4.92%; with Escherichia coli, -8.75%.

In the case of `CCCNC(=O)NS(=O)(=O)c1ccc(Cl)cc1` [CHLORPROPAMIDE], the Inhibition with Staphylococcus aureus is listed as 17.96%; in the assay with Escherichia coli, 2.94%.

As to `C#C[C@]1(O)CC[C@H]2[C@@H]3CCC4=Cc5oncc5C[C@]4(C)[C@H]3CC[C@@]21C` [DANAZOL], the Inhibition in the assay on Staphylococcus aureus is recorded as 2.21%; in the assay on Escherichia coli it was -2.5%.

For the molecule `CN(C)[C@@H]1C(=O)C(C(=O)NCN2CCCC2)=C(O)[C@@]2(O)C(O)=C3C(=O)c4c(O)cccc4[C@@](C)(O)C3CC12` (some centres not stated), the values for the Inhibition in the assay with Staphylococcus aureus and in the assay with Escherichia coli were 23.2% and 5.47%, respectively.

With `CC(=CCC1=C(C)C(=O)c2ccccc2C1=O)CCCC(C)CCCC(C)CCCC(C)C` (configuration not stated), the values for the Inhibition in the assay with Staphylococcus aureus and in the assay with Escherichia coli were 7.33% and 5.45%, respectively.

With `O=c1c(O[C@@H]2O[C@H](CO)[C@H](O)[C@H](O)[C@H]2O)c(-c2ccc(O)c(O)c2)oc2cc(O)cc(O)c12` [HYPEROSIDE], the Inhibition in the assay with Staphylococcus aureus is recorded as 7.34%; in the assay with Escherichia coli, 3.89%.

On to `CN(C)CCCSc1ccccc1NC(=O)/C=C/c1ccccc1.Cl.O`, for which the Inhibition with Staphylococcus aureus stood at 14.82%; with Escherichia coli it was 3.24%.

In the case of `CC(C)(C)NC(=O)[C@@H]1C[C@@H]2CCCC[C@@H]2CN1C[C@@H](O)[C@H](Cc1ccccc1)NC(=O)[C@H](CC(N)=O)NC(=O)c1ccc2ccccc2n1.CS(=O)(=O)O` [SAQUINAVIR MESYLATE], the Inhibition was -19.12% in the assay on Staphylococcus aureus and 7.7% in the assay on Escherichia coli.

In general, Inhibition refers to the drop in the measured response relative to a control, in per cent.

The record behind these values is ChEMBL document CHEMBL4513141, “CO-ADD screening of NIH (USA) - Clinical Collection” (2021).
